# Test results as given in ChEMBL document CHEMBL2218924, “A broad activity screen in support of a chemogenomic map for kinase signalling research and drug discovery” (Biochem J, 2013).
# Assays:
# [1] = biological target: T1, Ephrin type-B receptor 1 (Homo sapiens) (UniProt P54762); settings: at 10 µM
# T1 sequence (whole entry): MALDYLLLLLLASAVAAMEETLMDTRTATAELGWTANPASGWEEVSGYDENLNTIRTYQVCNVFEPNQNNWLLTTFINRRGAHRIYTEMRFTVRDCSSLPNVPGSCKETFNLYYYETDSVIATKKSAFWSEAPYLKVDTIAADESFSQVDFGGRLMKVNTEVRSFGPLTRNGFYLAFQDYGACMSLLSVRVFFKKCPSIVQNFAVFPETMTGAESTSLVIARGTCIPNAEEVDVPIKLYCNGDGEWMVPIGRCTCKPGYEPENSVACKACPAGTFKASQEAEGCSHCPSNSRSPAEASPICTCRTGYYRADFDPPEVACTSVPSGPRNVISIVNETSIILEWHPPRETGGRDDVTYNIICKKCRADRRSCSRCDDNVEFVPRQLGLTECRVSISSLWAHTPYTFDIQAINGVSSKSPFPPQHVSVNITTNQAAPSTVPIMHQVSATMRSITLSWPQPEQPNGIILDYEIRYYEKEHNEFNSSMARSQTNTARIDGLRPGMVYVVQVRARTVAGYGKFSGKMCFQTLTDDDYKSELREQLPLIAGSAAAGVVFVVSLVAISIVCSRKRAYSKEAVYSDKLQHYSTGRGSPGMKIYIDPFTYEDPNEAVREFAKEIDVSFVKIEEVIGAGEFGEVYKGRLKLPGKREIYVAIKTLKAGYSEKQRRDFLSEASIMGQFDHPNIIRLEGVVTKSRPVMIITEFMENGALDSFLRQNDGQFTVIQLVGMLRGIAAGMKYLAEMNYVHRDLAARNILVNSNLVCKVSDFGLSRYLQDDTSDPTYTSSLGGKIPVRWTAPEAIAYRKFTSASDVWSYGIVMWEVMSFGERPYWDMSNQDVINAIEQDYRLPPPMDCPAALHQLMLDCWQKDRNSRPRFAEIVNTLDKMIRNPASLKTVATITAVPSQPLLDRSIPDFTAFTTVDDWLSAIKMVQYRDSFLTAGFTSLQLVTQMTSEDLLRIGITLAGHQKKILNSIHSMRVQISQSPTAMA
# [2] = biological target: T2, Ephrin type-B receptor 2 (Homo sapiens) (UniProt P29323); settings: at 1 µM
# T2 sequence (whole entry): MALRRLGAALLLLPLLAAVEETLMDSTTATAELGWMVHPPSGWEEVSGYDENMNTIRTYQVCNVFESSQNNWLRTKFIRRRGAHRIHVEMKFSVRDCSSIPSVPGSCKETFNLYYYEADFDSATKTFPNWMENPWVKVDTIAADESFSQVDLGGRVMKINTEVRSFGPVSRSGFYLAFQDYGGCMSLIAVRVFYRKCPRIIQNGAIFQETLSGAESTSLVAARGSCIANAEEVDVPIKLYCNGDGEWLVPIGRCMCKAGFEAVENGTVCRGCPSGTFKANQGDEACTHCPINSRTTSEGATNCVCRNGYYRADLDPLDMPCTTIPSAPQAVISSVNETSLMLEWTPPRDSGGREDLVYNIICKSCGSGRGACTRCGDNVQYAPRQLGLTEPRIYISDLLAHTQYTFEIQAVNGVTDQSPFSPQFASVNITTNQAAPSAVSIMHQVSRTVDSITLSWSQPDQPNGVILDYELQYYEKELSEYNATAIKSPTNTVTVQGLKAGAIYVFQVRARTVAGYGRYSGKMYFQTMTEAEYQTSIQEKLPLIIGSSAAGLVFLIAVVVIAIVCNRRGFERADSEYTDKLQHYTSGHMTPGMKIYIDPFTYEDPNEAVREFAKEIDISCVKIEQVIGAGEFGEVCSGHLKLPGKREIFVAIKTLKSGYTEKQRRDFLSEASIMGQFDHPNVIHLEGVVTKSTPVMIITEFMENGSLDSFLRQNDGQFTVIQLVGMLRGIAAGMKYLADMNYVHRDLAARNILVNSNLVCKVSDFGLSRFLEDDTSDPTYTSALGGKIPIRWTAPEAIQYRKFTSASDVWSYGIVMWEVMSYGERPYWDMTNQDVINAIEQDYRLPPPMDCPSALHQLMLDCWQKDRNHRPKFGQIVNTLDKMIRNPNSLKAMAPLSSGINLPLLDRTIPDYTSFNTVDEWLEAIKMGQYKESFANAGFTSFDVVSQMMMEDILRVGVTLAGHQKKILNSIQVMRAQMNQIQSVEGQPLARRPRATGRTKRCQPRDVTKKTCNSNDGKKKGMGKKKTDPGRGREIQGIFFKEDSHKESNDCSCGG
# [3] = biological target: T2, Ephrin type-B receptor 2 (Homo sapiens); settings: at 10 µM
# [4] = biological target: T3, Ephrin type-B receptor 3 (Homo sapiens) (UniProt P54753); settings: at 1 µM
# T3 sequence (whole entry): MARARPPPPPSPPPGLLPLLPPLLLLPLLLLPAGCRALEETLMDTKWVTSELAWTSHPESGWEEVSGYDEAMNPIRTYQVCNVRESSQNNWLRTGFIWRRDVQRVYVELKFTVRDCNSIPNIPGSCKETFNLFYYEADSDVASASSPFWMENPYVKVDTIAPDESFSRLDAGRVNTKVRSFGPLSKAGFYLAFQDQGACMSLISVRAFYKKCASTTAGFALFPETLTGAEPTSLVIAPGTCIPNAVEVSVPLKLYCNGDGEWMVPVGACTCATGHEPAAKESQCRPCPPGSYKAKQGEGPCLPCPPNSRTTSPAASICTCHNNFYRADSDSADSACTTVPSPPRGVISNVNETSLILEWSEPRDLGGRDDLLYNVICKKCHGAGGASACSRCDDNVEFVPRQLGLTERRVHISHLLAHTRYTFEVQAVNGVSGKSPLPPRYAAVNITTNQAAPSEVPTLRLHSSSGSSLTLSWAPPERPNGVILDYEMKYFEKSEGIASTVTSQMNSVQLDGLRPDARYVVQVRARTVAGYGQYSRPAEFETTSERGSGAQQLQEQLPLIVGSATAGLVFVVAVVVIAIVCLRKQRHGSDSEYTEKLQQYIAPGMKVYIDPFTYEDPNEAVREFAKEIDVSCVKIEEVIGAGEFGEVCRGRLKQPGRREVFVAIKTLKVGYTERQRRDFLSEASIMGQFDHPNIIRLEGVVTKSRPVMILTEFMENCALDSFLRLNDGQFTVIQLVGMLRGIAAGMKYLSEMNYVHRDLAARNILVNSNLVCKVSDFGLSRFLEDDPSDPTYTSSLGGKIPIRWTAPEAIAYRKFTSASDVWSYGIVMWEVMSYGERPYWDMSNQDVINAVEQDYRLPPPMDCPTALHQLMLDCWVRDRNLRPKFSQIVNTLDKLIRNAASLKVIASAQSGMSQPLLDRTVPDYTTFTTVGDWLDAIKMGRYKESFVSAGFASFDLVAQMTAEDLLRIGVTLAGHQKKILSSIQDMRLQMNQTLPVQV
# [5] = biological target: T3, Ephrin type-B receptor 3 (Homo sapiens); settings: at 10 µM
# [6] = biological target: T4, Ephrin type-B receptor 4 (Homo sapiens) (UniProt P54760); settings: at 1 µM
# T4 sequence (whole entry): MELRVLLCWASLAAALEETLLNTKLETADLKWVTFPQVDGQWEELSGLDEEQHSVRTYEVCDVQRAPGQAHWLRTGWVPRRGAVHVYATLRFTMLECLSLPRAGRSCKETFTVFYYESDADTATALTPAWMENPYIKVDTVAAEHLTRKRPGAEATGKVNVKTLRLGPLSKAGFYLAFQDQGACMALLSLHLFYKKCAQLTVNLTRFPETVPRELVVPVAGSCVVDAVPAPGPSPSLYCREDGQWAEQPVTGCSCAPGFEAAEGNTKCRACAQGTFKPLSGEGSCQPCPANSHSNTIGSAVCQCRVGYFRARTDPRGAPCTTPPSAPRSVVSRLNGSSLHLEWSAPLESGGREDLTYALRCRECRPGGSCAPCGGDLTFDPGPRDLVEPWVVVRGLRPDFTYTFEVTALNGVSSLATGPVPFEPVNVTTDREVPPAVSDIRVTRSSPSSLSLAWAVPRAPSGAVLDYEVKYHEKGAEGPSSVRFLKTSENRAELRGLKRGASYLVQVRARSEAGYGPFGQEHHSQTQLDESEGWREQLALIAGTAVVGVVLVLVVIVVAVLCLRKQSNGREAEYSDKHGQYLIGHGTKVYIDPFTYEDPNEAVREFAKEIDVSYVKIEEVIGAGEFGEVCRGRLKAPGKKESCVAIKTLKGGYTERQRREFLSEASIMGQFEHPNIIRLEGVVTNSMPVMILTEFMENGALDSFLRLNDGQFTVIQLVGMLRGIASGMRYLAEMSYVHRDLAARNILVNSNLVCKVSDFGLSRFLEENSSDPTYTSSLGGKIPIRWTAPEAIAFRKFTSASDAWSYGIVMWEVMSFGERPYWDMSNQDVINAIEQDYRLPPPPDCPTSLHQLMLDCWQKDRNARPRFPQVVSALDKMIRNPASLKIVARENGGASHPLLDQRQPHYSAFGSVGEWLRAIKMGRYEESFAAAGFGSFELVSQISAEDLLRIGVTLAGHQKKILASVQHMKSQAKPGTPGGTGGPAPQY
# [7] = biological target: T4, Ephrin type-B receptor 4 (Homo sapiens); settings: at 10 µM
# [8] = biological target: Receptor tyrosine-protein kinase erbB-4 (Homo sapiens) (UniProt Q15303); settings: at 1 µM
# Receptor tyrosine-protein kinase erbB-4 (Homo sapiens), sequence (Q15303 whole entry): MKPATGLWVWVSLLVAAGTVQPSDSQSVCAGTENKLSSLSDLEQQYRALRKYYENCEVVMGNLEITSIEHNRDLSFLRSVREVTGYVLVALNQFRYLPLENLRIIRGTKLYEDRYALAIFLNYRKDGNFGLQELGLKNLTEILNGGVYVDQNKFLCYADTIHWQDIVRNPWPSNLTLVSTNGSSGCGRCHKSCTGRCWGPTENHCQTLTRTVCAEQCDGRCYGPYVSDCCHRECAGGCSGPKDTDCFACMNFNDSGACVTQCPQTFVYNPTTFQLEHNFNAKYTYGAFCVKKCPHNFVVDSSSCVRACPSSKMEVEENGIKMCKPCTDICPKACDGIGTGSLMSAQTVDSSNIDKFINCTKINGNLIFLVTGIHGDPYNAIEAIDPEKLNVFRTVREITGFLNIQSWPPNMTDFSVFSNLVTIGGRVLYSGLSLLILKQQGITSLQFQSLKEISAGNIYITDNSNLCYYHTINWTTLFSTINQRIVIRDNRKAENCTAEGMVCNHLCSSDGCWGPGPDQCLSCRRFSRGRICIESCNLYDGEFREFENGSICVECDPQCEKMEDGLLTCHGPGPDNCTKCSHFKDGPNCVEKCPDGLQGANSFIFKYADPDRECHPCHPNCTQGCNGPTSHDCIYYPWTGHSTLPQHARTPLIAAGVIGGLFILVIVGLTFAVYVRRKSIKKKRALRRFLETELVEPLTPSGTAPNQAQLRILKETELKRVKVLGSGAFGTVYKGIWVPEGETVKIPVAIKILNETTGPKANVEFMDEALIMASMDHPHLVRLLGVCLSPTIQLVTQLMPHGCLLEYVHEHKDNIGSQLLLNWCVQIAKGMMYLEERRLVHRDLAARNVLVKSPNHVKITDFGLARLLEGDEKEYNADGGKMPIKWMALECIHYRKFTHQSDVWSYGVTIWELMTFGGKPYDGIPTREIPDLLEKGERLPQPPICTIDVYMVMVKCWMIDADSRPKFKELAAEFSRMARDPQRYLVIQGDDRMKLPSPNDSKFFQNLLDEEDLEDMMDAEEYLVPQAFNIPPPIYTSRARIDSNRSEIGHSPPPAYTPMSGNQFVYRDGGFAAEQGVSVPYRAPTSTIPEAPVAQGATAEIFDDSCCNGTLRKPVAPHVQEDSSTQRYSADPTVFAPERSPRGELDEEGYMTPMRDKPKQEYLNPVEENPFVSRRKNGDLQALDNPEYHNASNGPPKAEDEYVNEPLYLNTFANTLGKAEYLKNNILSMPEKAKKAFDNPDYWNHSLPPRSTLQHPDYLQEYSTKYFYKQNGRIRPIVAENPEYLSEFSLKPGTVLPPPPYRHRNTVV
# [9] = biological target: Receptor tyrosine-protein kinase erbB-4 (Homo sapiens) (UniProt Q15303); settings: at 10 µM
# [10] = biological target: Focal adhesion kinase 1 (Homo sapiens) (UniProt Q05397); settings: at 1 µM
# Focal adhesion kinase 1 (Homo sapiens), sequence (Q05397 2-1052 limits assumed): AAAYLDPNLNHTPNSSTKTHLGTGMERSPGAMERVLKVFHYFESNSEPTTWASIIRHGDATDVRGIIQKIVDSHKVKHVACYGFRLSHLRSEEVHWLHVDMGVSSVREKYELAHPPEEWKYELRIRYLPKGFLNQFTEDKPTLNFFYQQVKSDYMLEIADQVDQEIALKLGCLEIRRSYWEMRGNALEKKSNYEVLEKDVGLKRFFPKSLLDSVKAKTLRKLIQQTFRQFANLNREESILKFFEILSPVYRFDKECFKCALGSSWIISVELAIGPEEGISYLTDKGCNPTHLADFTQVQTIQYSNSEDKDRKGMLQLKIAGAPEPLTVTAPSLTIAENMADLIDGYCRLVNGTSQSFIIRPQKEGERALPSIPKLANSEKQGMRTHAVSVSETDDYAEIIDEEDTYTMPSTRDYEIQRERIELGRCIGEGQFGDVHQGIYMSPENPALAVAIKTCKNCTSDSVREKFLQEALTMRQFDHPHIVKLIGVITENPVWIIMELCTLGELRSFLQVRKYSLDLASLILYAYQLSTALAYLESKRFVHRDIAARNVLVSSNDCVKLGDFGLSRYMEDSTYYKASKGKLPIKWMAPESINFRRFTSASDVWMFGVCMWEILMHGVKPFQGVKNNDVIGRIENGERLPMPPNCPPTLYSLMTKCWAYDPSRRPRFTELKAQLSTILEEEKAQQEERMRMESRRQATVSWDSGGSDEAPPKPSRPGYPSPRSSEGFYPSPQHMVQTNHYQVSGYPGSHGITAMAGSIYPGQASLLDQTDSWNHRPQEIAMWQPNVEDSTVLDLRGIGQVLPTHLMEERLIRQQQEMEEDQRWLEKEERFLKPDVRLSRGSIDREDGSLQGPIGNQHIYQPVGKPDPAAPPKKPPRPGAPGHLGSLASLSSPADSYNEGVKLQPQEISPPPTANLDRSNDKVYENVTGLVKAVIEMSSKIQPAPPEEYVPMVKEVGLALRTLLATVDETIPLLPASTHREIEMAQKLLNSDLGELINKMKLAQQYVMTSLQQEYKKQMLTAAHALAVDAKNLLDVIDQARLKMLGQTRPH
# [11] = biological target: Focal adhesion kinase 1 (Homo sapiens) (UniProt Q05397); settings: at 10 µM
# [12] = biological target: Fibroblast growth factor receptor 1 (Homo sapiens) (UniProt P11362); settings: at 1 µM
# [13] = biological target: Fibroblast growth factor receptor 1 (Homo sapiens) (UniProt P11362); settings: at 10 µM
# [14] = biological target: Fibroblast growth factor receptor 2 (Homo sapiens) (UniProt P21802); settings: at 1 µM
# Fibroblast growth factor receptor 2 (Homo sapiens), sequence (P21802 22-821 limits assumed): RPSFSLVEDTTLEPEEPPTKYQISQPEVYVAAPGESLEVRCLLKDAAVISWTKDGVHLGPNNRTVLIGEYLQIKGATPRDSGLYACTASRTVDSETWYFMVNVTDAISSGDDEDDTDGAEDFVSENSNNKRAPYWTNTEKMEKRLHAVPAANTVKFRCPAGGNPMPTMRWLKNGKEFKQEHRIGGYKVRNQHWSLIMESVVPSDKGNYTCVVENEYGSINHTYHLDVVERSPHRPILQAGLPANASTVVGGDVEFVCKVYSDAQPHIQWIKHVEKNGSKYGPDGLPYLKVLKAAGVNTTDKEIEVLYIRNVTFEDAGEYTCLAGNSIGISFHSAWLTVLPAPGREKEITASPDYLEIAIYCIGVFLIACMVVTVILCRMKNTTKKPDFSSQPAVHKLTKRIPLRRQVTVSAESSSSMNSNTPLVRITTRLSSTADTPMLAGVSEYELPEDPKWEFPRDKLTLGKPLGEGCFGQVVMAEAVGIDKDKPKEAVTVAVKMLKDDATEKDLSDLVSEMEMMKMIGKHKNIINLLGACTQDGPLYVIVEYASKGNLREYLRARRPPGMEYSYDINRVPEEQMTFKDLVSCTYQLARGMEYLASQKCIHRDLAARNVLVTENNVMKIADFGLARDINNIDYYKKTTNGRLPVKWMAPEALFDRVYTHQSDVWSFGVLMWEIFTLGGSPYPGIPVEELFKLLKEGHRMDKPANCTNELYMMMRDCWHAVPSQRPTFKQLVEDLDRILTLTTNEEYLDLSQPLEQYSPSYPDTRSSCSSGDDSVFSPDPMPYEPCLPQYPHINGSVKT
# [15] = biological target: Fibroblast growth factor receptor 2 (Homo sapiens) (UniProt P21802); settings: at 10 µM
# [16] = biological target: Fibroblast growth factor receptor 3 (Homo sapiens) (UniProt P22607); settings: at 1 µM
# [17] = biological target: Fibroblast growth factor receptor 3 (Homo sapiens) (UniProt P22607); settings: at 10 µM
# [18] = biological target: Fibroblast growth factor receptor 4 (Homo sapiens) (UniProt P22455); settings: at 1 µM
# Fibroblast growth factor receptor 4 (Homo sapiens), sequence (P22455 22-802 limits assumed): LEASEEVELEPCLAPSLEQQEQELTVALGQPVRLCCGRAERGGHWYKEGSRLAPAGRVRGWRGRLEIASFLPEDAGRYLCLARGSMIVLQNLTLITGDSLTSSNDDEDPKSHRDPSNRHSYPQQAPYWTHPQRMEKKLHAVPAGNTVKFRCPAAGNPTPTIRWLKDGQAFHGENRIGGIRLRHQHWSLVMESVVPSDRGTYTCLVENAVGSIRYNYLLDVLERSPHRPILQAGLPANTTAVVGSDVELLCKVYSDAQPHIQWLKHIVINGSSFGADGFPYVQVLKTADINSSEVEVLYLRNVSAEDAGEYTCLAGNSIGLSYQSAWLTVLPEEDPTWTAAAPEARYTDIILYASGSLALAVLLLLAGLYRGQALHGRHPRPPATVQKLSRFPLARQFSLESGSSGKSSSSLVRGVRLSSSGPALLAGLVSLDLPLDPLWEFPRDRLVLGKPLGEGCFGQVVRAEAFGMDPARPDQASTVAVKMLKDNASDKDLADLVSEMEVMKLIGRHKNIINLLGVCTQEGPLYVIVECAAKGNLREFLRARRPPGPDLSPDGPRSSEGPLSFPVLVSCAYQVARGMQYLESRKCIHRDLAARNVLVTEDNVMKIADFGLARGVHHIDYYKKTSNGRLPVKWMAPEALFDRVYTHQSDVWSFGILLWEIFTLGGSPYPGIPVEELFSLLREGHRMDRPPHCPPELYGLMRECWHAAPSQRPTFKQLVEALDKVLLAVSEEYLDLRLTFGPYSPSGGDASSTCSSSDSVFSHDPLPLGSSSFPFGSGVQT
# [19] = biological target: Fibroblast growth factor receptor 4 (Homo sapiens) (UniProt P22455); settings: at 10 µM
# [20] = biological target: Tyrosine-protein kinase Fer (Homo sapiens) (UniProt P16591); settings: at 1 µM
# Tyrosine-protein kinase Fer (Homo sapiens), sequence (P16591 whole entry, looked up): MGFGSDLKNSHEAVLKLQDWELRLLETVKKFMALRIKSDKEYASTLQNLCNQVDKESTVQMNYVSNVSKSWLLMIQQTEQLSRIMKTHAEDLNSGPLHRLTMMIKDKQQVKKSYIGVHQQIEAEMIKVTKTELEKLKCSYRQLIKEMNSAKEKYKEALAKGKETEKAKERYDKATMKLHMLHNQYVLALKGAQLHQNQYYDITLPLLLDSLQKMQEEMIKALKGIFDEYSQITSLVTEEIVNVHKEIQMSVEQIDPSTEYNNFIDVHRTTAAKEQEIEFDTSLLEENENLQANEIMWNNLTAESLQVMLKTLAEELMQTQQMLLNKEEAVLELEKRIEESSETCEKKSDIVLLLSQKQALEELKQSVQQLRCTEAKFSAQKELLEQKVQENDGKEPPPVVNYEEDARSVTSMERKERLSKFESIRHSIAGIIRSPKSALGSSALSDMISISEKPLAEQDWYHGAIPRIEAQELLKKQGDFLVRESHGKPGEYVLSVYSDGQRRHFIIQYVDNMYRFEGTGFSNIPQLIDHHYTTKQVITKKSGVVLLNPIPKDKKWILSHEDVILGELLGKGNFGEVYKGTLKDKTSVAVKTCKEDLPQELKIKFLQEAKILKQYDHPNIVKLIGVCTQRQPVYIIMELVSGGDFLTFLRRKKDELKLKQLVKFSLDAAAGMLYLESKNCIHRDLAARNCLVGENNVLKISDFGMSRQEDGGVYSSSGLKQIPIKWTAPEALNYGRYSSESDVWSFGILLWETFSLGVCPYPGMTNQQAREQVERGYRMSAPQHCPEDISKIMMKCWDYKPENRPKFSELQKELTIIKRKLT
SMILES,residual activity [1] [%],residual activity [2] [%],residual activity [3] [%],residual activity [4],residual activity [5] [%],residual activity [6] [%],residual activity [7] [%],residual activity [8] [%],residual activity [9] [%],residual activity [10] [%],residual activity [11] [%],residual activity [12] [%],residual activity [13] [%],residual activity [14] [%],residual activity [15] [%],residual activity [16] [%],residual activity [17] [%],residual activity [18] [%],residual activity [19] [%],residual activity [20] [%]
Cn1cc(/C=C2\C(=O)Nc3ccc(S(N)(=O)=O)cc32)c2ccccc21,21,73,49,100% (inactive),117,57,11,94,85,103,42,19,5,10,3,17,14,118,69,35
CO[C@H]1C[C@@H]2CC[C@@H](C)[C@@](O)(O2)C(=O)C(=O)N2CCCC[C@H]2C(=O)O[C@H]([C@H](C)C[C@@H]2CC[C@@H](O)[C@H](OC)C2)CC(=O)[C@H](C)/C=C(\C)[C@@H](O)[C@@H](OC)C(=O)[C@H](C)C[C@H](C)/C=C/C=C/C=C/1C,105,121,105,100% (inactive),57,112,147,106,130,118,83,111,63,115,114,97,107,138,145,106
Cc1ccc(S(=O)(=O)/C=C/C#N)cc1,92,122,126,118% (inactive),111,97,90,95,90,105,102,91,82,108,89,118,118,115,106,101
